# The supplement of paper PMC6522484
# ± gives the standard deviation of the averaged measurements.
# Key:
# [1] = tested on: DLD1; assay: cell viability (CellTiter-Glo) relative to plate median (fraction of plate median); higher = more viable cells; conditions: 5 µM; treatment time 24 h; reporter: 7TFP
# How it was run: (§1)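 Two independent replicates were averaged for each reported value. Library compounds were applied at a final 5 µM for 24 h to colorectal cancer cell lines stably expressing lentiviral TCF/Wnt firefly luciferase reporters. Firefly luciferase or CellTiterGlo luminescence from each well was normalised to the plate median.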
# [2] = tested on: HCT116; assay: as above; conditions: 5 µM; treatment time 24 h; reporter: TCF4/Wnt
# How it was run: as §1
# [3] = tested on: SW480; assay: as above; conditions: 5 µM; treatment time 24 h; reporter: 7TFP
# How it was run: as §1
# [4] = tested on: DLD1; assay: TCF/Wnt firefly luciferase reporter signal relative to plate median (fraction of plate median); higher = higher Wnt reporter signal; conditions: 5 µM; treatment time 24 h; reporter: 7TFP
# How it was run: as §1
# [5] = tested on: SW480; assay: as above; conditions: 5 µM; treatment time 24 h; reporter: 7TFP
# How it was run: as §1
structure (smiles),measurement,setting,value
C=C1C2=CC(=O)O[C@@H](c3ccoc3)[C@]2(C)CC[C@@H]1[C@@]1(C)C=CC(=O)C(C)(C)[C@@H]1CC(=O)OC,cell viability,[1],1.14 ± 0.071
same,cell viability,[2],1.2 ± 0.092
same,cell viability,[3],1.12 ± 0.05
same,TCF/Wnt firefly luciferase reporter signal,[4],1.01 ± 0.1
same,TCF/Wnt firefly luciferase reporter signal,[5],0.987 ± 0.033
CCOC(=O)C1=C(COCCN)NC(C)=C(C(=O)OC)C1c1ccccc1Cl (stereo not given),cell viability,[1],0.998 ± 0.031
same,cell viability,[2],1.01 ± 0.097
same,cell viability,[3],1.03 ± 0.083
same,TCF/Wnt firefly luciferase reporter signal,[4],1.02 ± 0.11
same,TCF/Wnt firefly luciferase reporter signal,[5],1.04 ± 0.042
"CC(C)CCC[C@@H](C)[C@H]1CC[C@H]2[C@@H]3C[C@@H](O)[C@@]4(O)C[C@@H](O)CC[C@]4(C)[C@H]3CC[C@]12C [CHOLESTAN-3beta,5alpha,6beta-TRIOL]",cell viability,[1],0.991 ± 0.041
same,cell viability,[2],0.924 ± 0.083
same,cell viability,[3],0.967 ± 0.016
same,TCF/Wnt firefly luciferase reporter signal,[4],0.9 ± 0.086
same,TCF/Wnt firefly luciferase reporter signal,[5],0.891 ± 0.076
C[N+]1(C)C[C@H](O)C[C@H]1C(=O)[O-],cell viability,[1],1.03 ± 0.014
same,cell viability,[2],0.985 ± 0.035
same,cell viability,[3],0.967 ± 0.0099
same,TCF/Wnt firefly luciferase reporter signal,[4],1.06 ± 0.035
same,TCF/Wnt firefly luciferase reporter signal,[5],0.869 ± 0.025
O=C1C=C2CC3(O)COc4cc(O)ccc4C3=C2C=C1O (stereo not given),cell viability,[1],1.02 ± 0.11
same,cell viability,[2],1.06 ± 0.12
same,cell viability,[3],0.98 ± 0.016
same,TCF/Wnt firefly luciferase reporter signal,[4],1.015 ± 0.0071
same,TCF/Wnt firefly luciferase reporter signal,[5],1.02
COC(=O)[C@@]1(C)CCC[C@]2(C)c3ccc(O)c(C(C)C)c3CCC12 (stereo not given in full),cell viability,[1],1.03 ± 0.028
same,cell viability,[2],0.982 ± 0.096
same,cell viability,[3],1.03 ± 0.028
same,TCF/Wnt firefly luciferase reporter signal,[4],0.892 ± 0.046
same,TCF/Wnt firefly luciferase reporter signal,[5],0.88 ± 0.049
CO[C@H]1/C=C/O[C@@]2(C)Oc3c(C)c(O)c4c(O)c(c5c(nc6cc(C)ccn65)c4c3C2=O)NC(=O)/C(C)=C\C=C\[C@H](C)[C@H](O)[C@@H](C)[C@@H](O)[C@@H](C)[C@H](OC(C)=O)[C@@H]1C,cell viability,[1],1.05 ± 0.093
same,cell viability,[2],1.1 ± 0.035
same,cell viability,[3],1.04 ± 0.042
same,TCF/Wnt firefly luciferase reporter signal,[4],1.05 ± 0.15
same,TCF/Wnt firefly luciferase reporter signal,[5],1.11 ± 0.071
C=CC1=C(C(=O)O)N2C(=O)[C@@H](NC(=O)/C(=N\O)c3csc(N)n3)[C@H]2SC1,cell viability,[1],0.911 ± 0.11
same,cell viability,[2],1.04 ± 0.1
same,cell viability,[3],0.963 ± 0.025
same,TCF/Wnt firefly luciferase reporter signal,[4],0.941 ± 0.052
same,TCF/Wnt firefly luciferase reporter signal,[5],0.969 ± 0.072
CC1(C)S[C@@H]2[C@H](NC(=O)COc3ccccc3)C(=O)N2[C@H]1C(=O)O,cell viability,[1],1.09 ± 0.021
same,cell viability,[2],1.05
same,cell viability,[3],1.01 ± 0.023
same,TCF/Wnt firefly luciferase reporter signal,[4],1.1 ± 0.028
same,TCF/Wnt firefly luciferase reporter signal,[5],1.08 ± 0.05
COc1ccc2c(C)cc(=O)oc2c1,cell viability,[1],0.974 ± 0.027
same,cell viability,[2],0.962 ± 0.022
same,cell viability,[3],0.939 ± 0.0071
same,TCF/Wnt firefly luciferase reporter signal,[4],0.803 ± 0.14
same,TCF/Wnt firefly luciferase reporter signal,[5],0.869 ± 0.099
N[C@@H](C(=O)N[C@@H]1C(=O)N2C(C(=O)O)=C(Cl)CS[C@H]12)c1ccccc1,cell viability,[1],0.963 ± 0.029
same,cell viability,[2],0.955 ± 0.064
same,cell viability,[3],0.953 ± 0.028
same,TCF/Wnt firefly luciferase reporter signal,[4],0.897 ± 0.079
same,TCF/Wnt firefly luciferase reporter signal,[5],0.742 ± 0.025
"CC(C)CC1NC(=O)C2CCCN2C1=O (single isomer, unassigned; isomere) [Cyclo(leucylprolyl) (Isomere)]",cell viability,[1],0.919 ± 0.068
same,cell viability,[2],0.94 ± 0.016
same,cell viability,[3],1.02 ± 0.054
same,TCF/Wnt firefly luciferase reporter signal,[4],0.69 ± 0.27
same,TCF/Wnt firefly luciferase reporter signal,[5],1.12 ± 0.064
C=C1[C@@H]([C@@]2(C)C=CC(=O)C(C)(C)[C@@H]2CC(=O)OC)CC[C@@]2(C)[C@H](c3ccoc3)OC(=O)[C@H]3O[C@]132,cell viability,[1],0.94 ± 0.021
same,cell viability,[2],1.01 ± 0.039
same,cell viability,[3],1.02 ± 0.021
same,TCF/Wnt firefly luciferase reporter signal,[4],0.978 ± 0.19
same,TCF/Wnt firefly luciferase reporter signal,[5],0.996 ± 0.048
CN1C(C)(C)CCCC1(C)C,cell viability,[1],0.993 ± 0.0099
same,cell viability,[2],0.939 ± 0.13
same,cell viability,[3],1.02 ± 0.059
same,TCF/Wnt firefly luciferase reporter signal,[4],0.982 ± 0.011
same,TCF/Wnt firefly luciferase reporter signal,[5],1 ± 0.025
C#C[C@]1(O)CC[C@H]2[C@@H]3CCC4=CCCC[C@@H]4[C@H]3CC[C@@]21C,cell viability,[1],1 ± 0.094
same,cell viability,[2],1.04 ± 0.021
same,cell viability,[3],0.97 ± 0.0085
same,TCF/Wnt firefly luciferase reporter signal,[4],1.02 ± 0.033
same,TCF/Wnt firefly luciferase reporter signal,[5],0.905 ± 0.042
COc1c2ccoc2cc2oc(C)cc(=O)c12,cell viability,[1],0.967 ± 0.016
same,cell viability,[2],0.973 ± 0.12
same,cell viability,[3],0.92 ± 0.0042
same,TCF/Wnt firefly luciferase reporter signal,[4],0.894 ± 0.012
same,TCF/Wnt firefly luciferase reporter signal,[5],0.986 ± 0.034
C[C@@H]1CC[C@@]23CCC4(C)[C@@](C=CC5[C@@]6(C)CCC(=O)C(C)(C)C6CC[C@]54C)(OC2=O)C3[C@H]1C (stereo not given in full),cell viability,[1],0.982 ± 0.04
same,cell viability,[2],0.991 ± 0.15
same,cell viability,[3],0.956 ± 0.018
same,TCF/Wnt firefly luciferase reporter signal,[4],0.836 ± 0.09
same,TCF/Wnt firefly luciferase reporter signal,[5],0.921 ± 0.017
COc1ccc(-c2cc(=O)c3c(OC(C)=O)cc(OC(C)=O)cc3o2)cc1,cell viability,[1],1.04 ± 0.064
same,cell viability,[2],1.07 ± 0.13
same,cell viability,[3],1.17 ± 0.057
same,TCF/Wnt firefly luciferase reporter signal,[4],1.09
same,TCF/Wnt firefly luciferase reporter signal,[5],1.21 ± 0.092
C/C=C(\C)C(=O)O[C@@H]1c2c(ccc3ccc(=O)oc23)OC(C)(C)[C@@H]1OC(C)=O,cell viability,[1],0.969 ± 0.011
same,cell viability,[2],0.92 ± 0.029
same,cell viability,[3],0.926 ± 0.047
same,TCF/Wnt firefly luciferase reporter signal,[4],0.997 ± 0.075
same,TCF/Wnt firefly luciferase reporter signal,[5],1.09 ± 0.057
Nc1ccc(C(=O)Oc2ccccc2)c(O)c1,cell viability,[1],1.05 ± 0.096
same,cell viability,[2],1.16 ± 0.064
same,cell viability,[3],1.05 ± 0.042
same,TCF/Wnt firefly luciferase reporter signal,[4],1.08 ± 0.14
same,TCF/Wnt firefly luciferase reporter signal,[5],1.03 ± 0.035
O=C1c2ccccc2C(=O)c2c(Cl)cccc21 [Chloro-Anthraquinone],cell viability,[1],1.01 ± 0.027
same,cell viability,[2],0.993 ± 0.024
same,cell viability,[3],0.974 ± 0.017
same,TCF/Wnt firefly luciferase reporter signal,[4],1.03 ± 0.16
same,TCF/Wnt firefly luciferase reporter signal,[5],0.944 ± 0.14
CC(C)=CCc1c2c(c(O)c3c(=O)c(O)c(-c4ccccc4)oc13)C=CC(C)(C)O2,cell viability,[1],1.03 ± 0.052
same,cell viability,[2],0.998 ± 0.088
same,cell viability,[3],1.025 ± 0.0071
same,TCF/Wnt firefly luciferase reporter signal,[4],0.935 ± 0.0099
same,TCF/Wnt firefly luciferase reporter signal,[5],0.974 ± 0.011
CN1CCc2c(c3ccccc3n2Cc2ccccc2)C1,cell viability,[1],1.01 ± 0.051
same,cell viability,[2],1.01 ± 0.029
same,cell viability,[3],1.04 ± 0.035
same,TCF/Wnt firefly luciferase reporter signal,[4],1.05 ± 0.1
same,TCF/Wnt firefly luciferase reporter signal,[5],0.961 ± 0.14
C[C@H](CCC(=O)O)[C@H]1CC[C@H]2[C@@H]3CC[C@@H]4C[C@H](O)CC[C@]4(C)[C@H]3CC[C@]12C,cell viability,[1],1.11 ± 0.11
same,cell viability,[2],1.17 ± 0.15
same,cell viability,[3],1.04 ± 0.028
same,TCF/Wnt firefly luciferase reporter signal,[4],1.21 ± 0.11
same,TCF/Wnt firefly luciferase reporter signal,[5],1.16 ± 0.014
CCCC(=O)Nc1ncnc2c1ncn2[C@@H]1O[C@@H]2COP(=O)(O)O[C@H]2[C@H]1OC(=O)CCC,cell viability,[1],0.945 ± 0.055
same,cell viability,[2],0.957 ± 0.026
same,cell viability,[3],0.987 ± 0.0071
same,TCF/Wnt firefly luciferase reporter signal,[4],1.11 ± 0.17
same,TCF/Wnt firefly luciferase reporter signal,[5],1.09 ± 0.014
C[C@@H]1CC[C@H]2C(C(=O)O)=C[C@@H]3[C@@H](O)C(C)(C)C[C@@]132 [Pentalenic acid],cell viability,[1],0.966 ± 0.019
same,cell viability,[2],0.941 ± 0.016
same,cell viability,[3],1.02 ± 0.042
same,TCF/Wnt firefly luciferase reporter signal,[4],0.794 ± 0.13
same,TCF/Wnt firefly luciferase reporter signal,[5],0.98 ± 0.16
CC1=CCc2c(cc3oc(C)cc(=O)c3c2O)OC1,cell viability,[1],1 ± 0.084
same,cell viability,[2],1.02 ± 0.033
same,cell viability,[3],1.06 ± 0.071
same,TCF/Wnt firefly luciferase reporter signal,[4],1.18 ± 0.15
same,TCF/Wnt firefly luciferase reporter signal,[5],1.11 ± 0.085
N/C(=N\C(=O)c1nc(Cl)c(N)nc1N)NCc1ccccc1,cell viability,[1],0.986 ± 0.035
same,cell viability,[2],0.969 ± 0.17
same,cell viability,[3],0.998 ± 0.031
same,TCF/Wnt firefly luciferase reporter signal,[4],1.07 ± 0.16
same,TCF/Wnt firefly luciferase reporter signal,[5],1.04 ± 0.066
CC(=O)N[C@@H](C=O)[C@@H](O)[C@H](O)[C@H](O)CO,cell viability,[1],1.04 ± 0.021
same,cell viability,[2],1.06 ± 0.014
same,cell viability,[3],0.945 ± 0.013
same,TCF/Wnt firefly luciferase reporter signal,[4],1.18 ± 0.035
same,TCF/Wnt firefly luciferase reporter signal,[5],1.2 ± 0.057
